PubChem BioAssay (NCI)
The panel holds about 83,000 compounds, 20% with a hit somewhere; the sample as a whole holds those more often.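 Cells were grown in 96-well plates and exposed to the test compound at a single concentration for 48 hours; results are reported as percent growth, with values below 10 considered active.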 The source made the active and inactive calls.

Experiments:
Assay in all cases: NCI-60 one-dose screen, 48 h (100 = growth as untreated, 0 = no growth, -100 = all killed)
Conditions in all cases: 10 µM unless noted
[1] = system: NCI-H226 lung
[2] = system: NCI-H322M lung
[3] = system: HOP-62 NSCLC
[4] = system: NCI-H460 lung
[5] = system: HOP-92 NSCLC
[6] = system: NCI-H522 lung
[7] = system: A549/ATCC NSCLC
[8] = system: 786-0 renal
[9] = system: COLO 205 colon
[10] = system: DU-145 prostate

Measured: growth

Nc1cc(-c2c[nH]c3ccccc23)nc2cc(-c3c[nH]c4ccccc34)nn12
inactive: [1] 67.3% | [2] 80.8% | [3] 95.3% | [5] 72.5% | [6] 43% | [7] 58.3% | [8] 46.8% | [9] 49.4% | [10] 40.2%
active: [4] 4.94%

COc1ccc(/C=N/NC(=O)c2[nH]c3ccc(Br)cc3c2-c2ccccc2)s1
inactive: [1] 47.8% | [2] 50.8% | [3] 47.6% | [5] 52.1% | [7] 31.5% | [8] 11.4% | [10] 20.4%
active: [4] 3.58% | [6] -30.1% | [9] -55.8%

c1ccc2c(NCCCN3CCOCC3)c3oc4ccccc4c3nc2c1
active: [1] -11.3% | [2] -17.5% | [3] -13.4% | [4] 0.606% | [5] -22.9% | [6] -52.8% | [7] -62.1% | [8] 6.38% | [9] -67.8% | [10] 2.98%

O=C1/C(=C/C2=Cc3ccccc3OC2)SC(=S)N1c1ccc(F)cc1
inactive: [1] 103% | [2] 97.2% | [3] 101% | [4] 105% | [5] 99.2% | [6] 90.4% | [7] 101% | [8] 96.3% | [9] 107% | [10] 104%

O=C1NC(=C(Cl)Cl)/C(=N/S(=O)(=O)N2CCCCC2CC2(C(F)(F)F)N=N2)N1 (stereo not given)
active: [5] -51.6% | [6] -59.3% | [8] -24.7% | [9] -17.5%
inactive: [1] 89.7% | [2] 97.9% | [3] 96% | [4] 84.6% | [7] 111% | [10] 74%

Nc1nc(N)c2c(n1)NC(c1ccc(C(F)(F)F)cc1)CC(c1ccc(Nc3nc(NCCO)nc(Nc4ccc(Cl)cc4)n3)cc1)=N2 (stereo not given)
inactive: [3] 71.7%
active: [1] -40.7% | [2] -61% | [4] -69% | [5] -65.6% | [6] -80.1% | [7] -66.2% | [8] -90.2% | [9] 5.02% | [10] -93.1%

CN1C(=O)N(c2ccccc2)C2N=C(N/N=C/c3ccccc3)SC21 (stereo not given)
inactive: [1] 58.7% | [2] 42.5% | [3] 39% | [5] 55.1% | [7] 33% | [8] 33.9% | [10] 19.6%
active: [4] 9.53% | [6] -12.3% | [9] 3.78%

COc1cc(/C=C/C(=O)c2ccc(C(F)(F)F)cc2)ccc1Oc1nc(NCCO)nc(N2CCOCC2)n1
inactive: [1] 89.2% | [2] 101% | [3] 90.2% | [4] 98.7% | [5] 95% | [6] 86.8% | [7] 91.6% | [8] 100% | [9] 108% | [10] 101%

c1ccc(CNc2ncnc3ccc(-c4cnc5[nH]ncc5c4)cc23)cc1
inactive: [1] 55.7% | [2] 59.3% | [3] 60.7% | [4] 65.7% | [5] 57.9% | [6] 60.9% | [7] 37.5% | [8] 61.8% | [9] 94% | [10] 49.6%

N/C(=N\c1nc2c(Cl)cc(Cl)cc2s1)C(Cl)(Cl)Cl
inactive: [1] 73.5% | [3] 20.1% | [5] 46.4% | [6] 82.4% | [8] 85.4%
active: [2] -55.6% | [4] -1.22% | [7] -12.9% | [9] -16% | [10] -27.8%

N#Cc1nc(-c2ccccc2)oc1S(=O)(=O)N1CCCCC1
inactive: [1] 105% | [2] 104% | [3] 110% | [4] 110% | [5] 55.7% | [7] 98.7% | [8] 24.7% | [9] 44.1% | [10] 41.6%
active: [6] -62%

Nc1c(C(=O)c2ccc(Br)cc2)oc2nc(-c3cnccn3)cc(-c3cccs3)c12
inactive: [1] 98.6% | [2] 103% | [3] 94% | [4] 97.2% | [5] 90.8% | [6] 98.8% | [7] 103% | [8] 102% | [9] 118% | [10] 107%

COC(=O)C1CCCN(S(=O)(=O)/N=C2\NC(=O)NC2=C(Cl)Cl)C1 (stereo not given)
inactive: [1] 105% | [2] 103% | [3] 118% | [4] 108% | [5] 110% | [6] 87.7% | [7] 106% | [8] 102% | [9] 112% | [10] 112%

Clc1ccc2c(OCCCN3CCOCC3)c3oc4ccccc4c3nc2c1
inactive: [1] 33.7% | [2] 36% | [3] 63.6% | [4] 10.5% | [5] 45.3% | [6] 29% | [7] 33.5% | [8] 27.4% | [9] 12.8% | [10] 22.9%
